Eight molecules from PubChem BioAssay can be followed below.

Structures are written as SMILES. Activity calls are given as the source filed them. Unless noted, no rule for the calls is given here.

Assay [1] concerns Wnt5a (protein binding on small-molecule microarray). The experiment in a line: small molecules binding Wnt5a protein – biophysical, small-molecule microarray, 635/667 nm fluorescence, primary screen (AID 1142).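 Also: fluorescence read at 667 nm with signal to noise per printed feature.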 To be noted: 635 nm fluorescence, higher = more signal.
A short description of assay [2]: ATP-based viability of Huh7 replicon cells – cell-based, CellTiter-Glo luminescence, basal, 48 h, cytotoxicity control for HCV replication inhibitor project, primary screen (AID 1143).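 Also: Huh7 hepatoma cells carrying a hepatitis C replication reporter with no stimulus; test concentration not given here.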 To be noted: higher = more signal, called active from +8 up or from −8 down.
Assay [3] is described as follows: Pseudomonas biofilm growth suppression – PAO1 strain, BacTiter-Glo luminescence, LB-PBS, primary screen (AID 1144). The settings on record: P. aeruginosa PAO1 biofilm, 12 h, higher = more signal.
A short description of assay [4]: basal CRE-LacZ reporter activity in PC12 – cell-based, unstimulated, primary screen (AID 1145). To be noted: no forskolin, luminescence, 4.5 h, higher = more signal, called active from +8 up or from −8 down.
Assay [5] is described as follows: forskolin-driven CRE-LacZ activity in PC12 – cell-based, CRE-LacZ reporter, forskolin-stimulated, primary screen (AID 1146).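 Also: PC12 cells with 6xCRE LacZ reporter stimulated by forskolin 10 µM; beta-galactosidase reporter signal reflecting CREB driven transcription.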 To be noted: luminescence, 4.5 h, higher = more signal, called active from +8 up or from −8 down.
In assay [6] the target is Streptavidin (Streptomyces avidinii) (UniProt P22629). As to the kind of experiment: compounds binding control protein streptavidin – biophysical, small-molecule microarray, 635/667 nm fluorescence, artefact control for SMM compound annotation, primary screen (AID 1147).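 Also: signal reflects streptavidin binding to arrayed compounds as a control protein.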 The settings on record: higher = more signal.
Streptavidin (Streptomyces avidinii), sequence (P22629 whole entry, looked up): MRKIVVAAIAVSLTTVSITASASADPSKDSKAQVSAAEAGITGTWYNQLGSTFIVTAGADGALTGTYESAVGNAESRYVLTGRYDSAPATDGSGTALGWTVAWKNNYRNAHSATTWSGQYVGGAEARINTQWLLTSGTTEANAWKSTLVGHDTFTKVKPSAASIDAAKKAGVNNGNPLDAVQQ
A short description of assay [7]: probe aInhba binding on compound microarray – biochemical, small-molecule microarray, 635/667 nm fluorescence, primary screen (AID 1148).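 Also: score merges 667nm spot fluorescence with signal-to-noise for antibody binding to printed compounds.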 To be noted: higher = more signal.
Assay [8] concerns the target Torsin-1A (Homo sapiens) (UniProt O14656). As to the kind of experiment: TOR1A wild-type binding on microarray – cell lysate, small-molecule microarray, lysate, 635/667 nm, primary screen (AID 1149). The settings on record: COS7 hTOR1A-WT lysate, 635 nm fluorescence, higher = more signal.
Assay [9] has the same target. The experiment in a line: torsin A mutant lysate binding on microarrays – cell lysate, small-molecule microarray, COS7 lysate, 635/667 nm fluorescence, primary screen (AID 1150).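 Also: score pools 667 nm emission and signal to noise measuring lysate protein binding.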 To be noted: COS7 hTOR1A mutant lysate, 635 nm fluorescence, higher = more signal.
Assay [10] deals with Sonic hedgehog protein (Shh). As to the kind of experiment: Sonic hedgehog microarray binding compounds – biochemical, small-molecule microarray, 635/667 nm fluorescence, primary screen (AID 1151).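 Also: Shh protein binding to compounds spotted on small-molecule microarray slides; score combines spot fluorescence intensity with signal-to-noise across triplicate slides.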 The settings on record: 635 nm fluorescence, higher = more signal.
Assay [11] in a line: optical density shifts of acrAB sulA E. coli – strain DRC41, OD650, 48 h, E. coli filamentation inducer project, primary screen (AID 1152).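 Also: E. coli MC1000 strain DRC41 lacking acrAB efflux pump and sulA.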 The settings on record: higher = more signal, called active from +8 up or from −8 down.
Assay [12] in a line: probe aLefty1 binding on compound microarray – biochemical, small-molecule microarray, 635/667 nm fluorescence, primary screen (AID 1153).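 Also: score merges spot fluorescence with signal-to-noise ratio from the scanned slide images.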 To be noted: higher = more signal.
Assay [13] can be described thus: plasmodial surface anion channel blockers, osmotic lysis – cell-based, P. falciparum Indochina, OD700, 1 h, primary screen (AID 1154). To be noted: P. falciparum Indochina infected RBC osmotic lysis, higher = more signal, called active from +8 up or from −8 down.
Assay [14] is described as follows: plasmodial surface anion channel blockers, osmotic lysis – cell-based, P. falciparum Indochina, OD700, 2 h, primary screen (AID 1155).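 Also: lysis reports solute entry through the parasite surface anion channel PSAC.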 To be noted: P. falciparum Indochina infected erythrocytes, higher = more signal, called active from +8 up or from −8 down.
A short description of assay [15]: changes in parasitized red cell lysis, either direction – P. falciparum Indochina, OD700, 3 h, PSAC antagonist project, primary screen (AID 1156). To be noted: P. falciparum-infected erythrocytes, osmotic lysis, higher = more signal, called active from +8 up or from −8 down.
The nature of assay [16]: plasmodial surface anion channel blockers, osmotic lysis – cell-based, P. falciparum Indochina, OD700, 18 h, primary screen (AID 1157). The settings on record: P. falciparum Indochina infected erythrocytes, osmotic lysis OD700, 18 h; higher = more signal, called active from +8 up or from −8 down.
Assay [17] can be described thus: S6 kinase pathway phospho-S6 level changes – cell-based, A549, cytoblot, luminescence, serum-stimulated, primary screen (AID 1158).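 Also: serum-stimulated A549 lung adenocarcinoma cells; signal is phosphorylated S6 detected by cytoblot immunostaining with HRP secondary.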 To be noted: 5 h, higher = more signal.
For assay [18], the target named is NADPH oxidase 2 (Homo sapiens) (UniProt P04839). As to the kind of experiment: compounds shifting NOX2 Amplex Red fluorescence – cell-based, HEK293-NOX2, PMA-stimulated, NOX inhibitor project, primary screen (AID 1159). Also: test concentration not given here. The settings on record: 45 min, higher = more signal, called active from +8 up or from −8 down.
NADPH oxidase 2 (Homo sapiens), sequence (P04839 whole entry, looked up): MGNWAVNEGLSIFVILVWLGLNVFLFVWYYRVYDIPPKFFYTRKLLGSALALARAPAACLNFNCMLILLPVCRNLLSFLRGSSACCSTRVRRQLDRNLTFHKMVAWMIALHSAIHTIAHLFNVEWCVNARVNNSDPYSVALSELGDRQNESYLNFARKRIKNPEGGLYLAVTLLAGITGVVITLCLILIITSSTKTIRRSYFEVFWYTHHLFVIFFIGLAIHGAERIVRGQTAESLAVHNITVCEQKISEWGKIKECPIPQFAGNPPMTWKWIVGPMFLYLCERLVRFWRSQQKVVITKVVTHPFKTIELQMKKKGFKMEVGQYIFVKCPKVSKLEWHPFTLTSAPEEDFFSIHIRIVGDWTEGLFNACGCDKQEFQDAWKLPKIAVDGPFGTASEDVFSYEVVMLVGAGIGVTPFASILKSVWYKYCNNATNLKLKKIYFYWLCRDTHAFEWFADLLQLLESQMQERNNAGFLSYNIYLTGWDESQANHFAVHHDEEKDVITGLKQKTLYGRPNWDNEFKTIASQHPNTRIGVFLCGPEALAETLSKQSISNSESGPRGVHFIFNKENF
For assay [19], the target named is NADPH oxidase 4 (Homo sapiens) (UniProt Q9NPH5). The experiment in a line: compounds shifting NOX4 Amplex Red fluorescence – cell-based, HEK293-NOX4, tetracycline-induced, NOX inhibitor project, primary screen (AID 1160). To be noted: HEK293-NOX4, Amplex Red H2O2 fluorescence, 45 min; higher = more signal, called active from +8 up or from −8 down.
NADPH oxidase 4 (Homo sapiens), sequence (Q9NPH5 whole entry, looked up): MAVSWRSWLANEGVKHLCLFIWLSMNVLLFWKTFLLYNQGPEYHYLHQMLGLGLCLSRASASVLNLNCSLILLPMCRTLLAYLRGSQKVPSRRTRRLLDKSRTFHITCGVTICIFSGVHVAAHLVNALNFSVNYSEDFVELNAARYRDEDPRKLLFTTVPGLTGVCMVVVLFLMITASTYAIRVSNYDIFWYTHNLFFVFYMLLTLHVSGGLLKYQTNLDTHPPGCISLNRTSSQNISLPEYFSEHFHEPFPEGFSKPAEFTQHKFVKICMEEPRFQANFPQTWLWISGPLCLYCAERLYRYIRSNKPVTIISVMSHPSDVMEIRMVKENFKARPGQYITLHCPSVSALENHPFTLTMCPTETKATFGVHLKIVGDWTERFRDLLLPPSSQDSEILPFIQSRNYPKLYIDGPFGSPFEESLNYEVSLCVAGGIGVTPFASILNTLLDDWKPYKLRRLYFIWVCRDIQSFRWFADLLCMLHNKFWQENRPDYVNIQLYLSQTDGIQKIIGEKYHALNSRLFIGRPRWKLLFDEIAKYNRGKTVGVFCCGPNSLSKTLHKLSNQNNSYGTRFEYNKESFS
Assay [20] concerns the target NADPH oxidase 5 (Homo sapiens) (UniProt Q96PH1). As to the kind of experiment: compounds shifting NOX5 Amplex Red fluorescence – cell-based, HEK293-NOX5, NOX inhibitor project, primary screen (AID 1161). The settings on record: HEK293-NOX5, ionomycin, 45 min, higher = more signal.

Torsin-1A (Homo sapiens), sequence (O14656 whole entry, looked up): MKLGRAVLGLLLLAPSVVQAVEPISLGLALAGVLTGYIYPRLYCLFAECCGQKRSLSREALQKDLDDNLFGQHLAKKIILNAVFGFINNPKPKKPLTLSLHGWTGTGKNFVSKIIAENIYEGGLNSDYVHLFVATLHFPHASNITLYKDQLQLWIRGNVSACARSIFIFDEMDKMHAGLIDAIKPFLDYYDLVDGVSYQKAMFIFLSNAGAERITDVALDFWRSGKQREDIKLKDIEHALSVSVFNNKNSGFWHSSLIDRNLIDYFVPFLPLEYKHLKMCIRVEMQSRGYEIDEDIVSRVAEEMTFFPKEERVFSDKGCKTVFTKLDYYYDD
NADPH oxidase 5 (Homo sapiens), sequence (Q96PH1 whole entry, looked up): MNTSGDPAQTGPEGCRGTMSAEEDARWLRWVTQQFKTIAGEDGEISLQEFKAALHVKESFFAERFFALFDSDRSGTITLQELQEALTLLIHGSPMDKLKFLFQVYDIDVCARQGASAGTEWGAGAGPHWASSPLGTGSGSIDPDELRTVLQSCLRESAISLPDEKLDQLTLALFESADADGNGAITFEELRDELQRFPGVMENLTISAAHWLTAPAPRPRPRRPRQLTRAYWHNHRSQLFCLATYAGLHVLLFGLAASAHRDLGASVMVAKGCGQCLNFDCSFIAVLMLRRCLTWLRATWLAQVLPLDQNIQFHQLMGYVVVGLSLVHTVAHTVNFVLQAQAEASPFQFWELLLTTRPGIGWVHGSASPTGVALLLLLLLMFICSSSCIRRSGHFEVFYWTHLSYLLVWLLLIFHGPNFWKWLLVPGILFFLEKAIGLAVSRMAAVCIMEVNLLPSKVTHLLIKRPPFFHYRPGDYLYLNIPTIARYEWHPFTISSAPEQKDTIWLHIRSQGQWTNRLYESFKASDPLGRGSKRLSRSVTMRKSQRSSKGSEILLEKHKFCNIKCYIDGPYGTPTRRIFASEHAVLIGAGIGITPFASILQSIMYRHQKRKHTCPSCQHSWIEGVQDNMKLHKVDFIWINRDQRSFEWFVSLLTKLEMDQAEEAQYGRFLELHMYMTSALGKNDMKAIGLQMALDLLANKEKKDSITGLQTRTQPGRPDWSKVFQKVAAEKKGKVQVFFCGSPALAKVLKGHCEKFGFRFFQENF

Take `COCCCNC(=O)[C@@]1(CCC(=O)OC(C)(C)C)N=C(c2ccc(OCCCO)cc2)O[C@H]1c1ccccc1`: the composite z-score in assay [1] was 0.581; in assay [6], 0.471; in assay [7], 0.113; in assay [8] it was 0.725; in [9], 1.12; in [10] it was -0.119. The same molecule came in with a composite z-score in assay [12] of 0.0949. Also, the z-score in assay [2] was 0.0272 (inactive); in [3], -0.029 (inactive); in assay [4] it was -1.29 (inactive); in assay [5], -0.391 (inactive); in assay [11] it was 1.41 (inactive); in assay [13] it was 12.9 (active). Moreover, the z-score in assay [14] was 1.15 (inactive); in assay [15], 0.384 (inactive); in assay [16], 0.566 (inactive); in [17] it was -0.422; in assay [18], -0.865 (inactive); in assay [19], 0.388 (inactive). Moreover, in [20], the z-score turned out to be 0.188.
With `COc1ccc([Si](C)(C)[C@@H]2[C@@H](CC(=O)N3CCC[C@H]3CO)O[C@]3(C(=O)N(Cc4cccc(N5C(=O)c6cccc7cccc5c67)c4)c4ccccc43)[C@H]2C)cc1`, the composite z-score is 0.614 in assay [1]; 0.609 in assay [6]; -0.129 in assay [7]; 0.729 in assay [8]; 0.499 in assay [9]; 1.42 in assay [10]. In assay [12], this molecule yielded a composite z-score of 0.19. The z-score in assay [2] was -5.86 (inactive); in assay [3] it was -0.334 (inactive); in assay [4] it was 0.819 (inactive); in assay [5] it was -1.41 (inactive); in assay [11], 1.63 (inactive); in assay [13], 3.97 (inactive). Besides, the z-score in assay [14] was -0.263 (inactive); in assay [15], -0.16 (inactive); in assay [16], -1.24 (inactive); in [17], 0.851; in assay [18], 2.72 (inactive); in assay [19], 1.31 (inactive). In addition, the z-score in assay [20] turned out to be 2.84.
As for `CCCC1(C(=O)OC)C=C2C(=C(C(C)C)C(=O)C2C)CN1` (stereo not given), the composite z-score in [1] is -0.0597; in assay [6], -0.481; in assay [7], -0.0791; in assay [8] it was -0.814; in [9], 0.29; in [10], -0.182. For the same molecule, the composite z-score in assay [12] is 0.062. The z-score is -0.349 (inactive) in [2]; 0.2 (inactive) in assay [3]; 0.786 (inactive) in assay [4]; -0.645 (inactive) in [5]; -2.12 (inactive) in [11]; 2.85 (inactive) in assay [13]. Further, the z-score in assay [14] is 0.364 (inactive); in assay [15], 0.454 (inactive); in assay [16], 0.57 (inactive); in assay [17], -0.598; in assay [18] it was 0.216 (inactive); in assay [19] it was -1.15 (inactive). The z-score in assay [20] was -3.15.
Regarding `CO[C@H]1O[C@H](CO)[C@@H](OC(=O)Nc2cccc(F)c2)[C@H](OC(=O)c2cc3ccccc3[nH]2)[C@H]1OC(=O)c1cc2ccccc2[nH]1`, the composite z-score in assay [1] was -0.363; in assay [6], -0.256; in [7], -0.128; in [8] it was -0.536; in assay [9], -0.18; in assay [10], -0.111. The molecule further showed a composite z-score in assay [12] of -0.0412. For the same molecule, the z-score in [2] is -3.31 (inactive); in assay [3], -1.02 (inactive); in assay [4], 1.03 (inactive); in [5], -0.679 (inactive); in assay [11], 0.378 (inactive); in assay [13], 0.694 (inactive). Moreover, the z-score in assay [14] is -1.02 (inactive); in assay [15], -0.0952 (inactive); in assay [16], -0.908 (inactive); in assay [17], 2.06; in assay [18], -2.38 (inactive); in assay [19] it was -0.453 (inactive). The z-score in assay [20] was -3.81.
With `O=C1NC(=O)C2C1C=CC(C(O)C(O)CO)N2Nc1ccccn1` (stereo not given), the composite z-score is 0.146 in assay [1]; 0.0832 in assay [6]; -0.168 in [7]; 0.435 in [8]; 0.344 in assay [9]; 0.199 in assay [10]. The same molecule yielded a composite z-score in [12] of 0.586. Further, the z-score in [2] is 0.165 (inactive); in assay [3], -0.893 (inactive); in assay [4], 0.0603 (inactive); in assay [5], 0.0702 (inactive); in [11], -0.0393 (inactive); in assay [13] it was 0.0087 (inactive). Also, the z-score in assay [14] was 0.0339 (inactive); in [15], -0.489 (inactive); in [16] it was -0.145 (inactive); in assay [17], 1.14; in assay [18] it was -0.193 (inactive); in assay [19], -0.921 (inactive). In assay [20], the z-score was -0.339.
Turning to `CC1CC/C=C\[C@H]2OC34C=CCN(C(C)C)C(=O)[C@H]3N(C(C)CO)C(=O)[C@@H]4C2C(=O)O1` (stereo not given in full), the composite z-score in assay [1] was -0.293; in assay [6], -0.447; in assay [7] it was 1.09; in assay [8], 0.0269; in assay [9] it was -0.381; in assay [10] it was 1.09. Further, the composite z-score in assay [12] was found to be 0.0043. The z-score in assay [2] is 0.143 (inactive); in assay [3], -0.657 (inactive); in assay [4] it was -1.04 (inactive); in [5], -0.627 (inactive); in assay [11], 1.9 (inactive); in assay [13], 1.07 (inactive). Further, the z-score in [14] was 0.217 (inactive); in [15], 1.06 (inactive); in [16], 0.184 (inactive); in assay [17], 1.65; in assay [18] it was 0.273 (inactive); in assay [19] it was -0.381 (inactive). For the same molecule, the z-score in assay [20] was 1.45.
As for `C=C(/C=C\CNS(=O)(=O)c1ccc(C)cc1)[C@H](O)[C@H]1CCCN1S(=O)(=O)c1ccccc1[N+](=O)[O-]`, the composite z-score in assay [1] is 0.0313; in assay [6], -0.0435; in assay [7], -0.0986; in [8], 0.345; in [9], -0.0414; in [10], 0.17. This molecule also came in with a composite z-score in assay [12] of -0.0366. Moreover, the z-score was -4.19 (inactive) in [2]; 0.227 (inactive) in [3]; 13 (active) in assay [4]; 0.121 (inactive) in assay [5]; -0.473 (inactive) in [11]; 12.1 (active) in assay [13]. For the same molecule, the z-score in assay [14] was 2.16 (inactive); in [15], 1.03 (inactive); in assay [16] it was 0.77 (inactive); in [17], -0.208; in assay [18], -0.264 (inactive); in [19], -2.04 (inactive). In assay [20], the z-score is -1.77.
On to `C=CCOC(=O)[C@H]1[C@@H]2C(=O)O[C@@H](c3ccccc3)[C@@H](c3ccccc3)N2[C@@H](c2ccc(OCCOC(=O)[C@H]3C[C@H]4C(=O)NCC(=O)N4[C@H]3c3ccc(O)cc3)cc2)[C@]12C(=O)Nc1ccccc12`, for which the composite z-score in assay [1] came out at 0.592; in [6] it was 0.341; in assay [7], 0.615; in [8], 0.603; in assay [9], 1.14; in assay [10], 2.22. Further, the composite z-score in assay [12] was found to be 1.09. For the same molecule, the z-score is -0.525 (inactive) in assay [2]; -0.799 (inactive) in assay [3]; -1.08 (inactive) in [4]; -0.306 (inactive) in assay [5]; 0.141 (inactive) in [11]; 2.42 (inactive) in assay [13]. The z-score in assay [14] was 1.3 (inactive); in [15], 2.3 (inactive); in assay [16] it was 0.987 (inactive); in assay [17], -0.295; in [18], 2.06 (inactive); in assay [19], -0.365 (inactive). For the same molecule, the z-score in [20] was found to be 0.00131.
